SMILES strings stand for the structures. Inconclusive results are not listed. A number with no mark means an inactive call. Activity calls are given as the source filed them. Calls come from the whole dose curve; as a rule, active = well fitted inhibition curve with a large enough effect; inconclusive = small, poorly fitted or top-dose-only effect; inactive = flat fitted curve, though single readings scatter.

Max response, outcome and Potency data for 26 compounds are collected here from PubChem BioAssay (NCATS).

The test system of one test is CRL-7250. The test can be described thus: Cytotoxic Profiling of Annotated Libraries Using Quantitative High-Throughput Screening (AID 1296008). For Max response: % is set by controls: 0 for no effect and ±100 for the full control effect. The note with it: Five cell lines viability, CellTiter-Glo ATP luminescence, 48-72 h; max response: stronger effect = lower value. The method, boiled down: (§1)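 Cytotoxicity was measured as CellTiter-Glo ATP luminescence, read after 10 min at room temperature. Compound treatment of the cells lasted 48 or 72 hr at 37 degrees Celsius in a qHTS format.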
For orientation: Cellular ATP, detected with luciferase, serves as a proxy for viable cell number.

Another test deals with KB-3-1. The description is as above. The conditions noted are these: Five cell lines viability, CellTiter-Glo ATP luminescence, 48-72 h; max response: stronger effect = lower value. The method, boiled down:
as §1

The test system of a further test is NIH3T3. Described as above. The conditions noted are these: Five cell lines viability, CellTiter-Glo ATP luminescence, 48-72 h; max response: stronger effect = lower value. The method, boiled down: as §1
Test [1] has as its system HaCat. The test is described as above. The note with it: Five cell lines viability, CellTiter-Glo ATP luminescence, 48-72 h; max response: stronger effect = lower value. The method, boiled down:
as §1

Test [2] has as its system HACAT. The test can be described thus: qHTS assay to identify novel small-molecules to repurpose for Merkel cell carcinoma treatment (AID 1296009). The conditions noted are these: MCC and control cell lines, CellTiter-Glo viability, 72 h; at 44.8 µM (top of the series) unless noted. The method, boiled down: (§2)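 After compound transfer in DMSO, plates were kept 72 hr at 37 degree celsius. Luminescent ATP signal from CellTiter-Glo served as viability measure, normalized against DMSO and no-cell controls.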

For a further test, the system named is MCC-26. The description is as above. The conditions noted are these: MCC and control cell lines, CellTiter-Glo viability, 72 h. The method, boiled down:
as §2

The next test relates to MKL-2. The test is described as above. The note with it: MCC and control cell lines, CellTiter-Glo viability, 72 h. The method, boiled down:
as §2

For the next test, the system named is HEK293T. Described as above. The conditions noted are these: MCC and control cell lines, CellTiter-Glo viability, 72 h. The method, boiled down:
as §2

The subject of another test is HEK293. The test can be described thus: Cytotoxic Profiling of Annotated Libraries Using Quantitative High-Throughput Screening (AID 1296008). For Max response: % is set by controls: 0 for no effect and ±100 for the full control effect. The note with it: Five cell lines viability, CellTiter-Glo ATP luminescence, 48-72 h; max response: stronger effect = lower value. The method, boiled down:
as §1
Note: nearly all actives have a fitted effect of over 60% in size.
Potency is the fitted concentration of half-maximal effect.

`CC1(NC(=O)c2ccc(C#Cc3cccc(F)c3)cn2)COC1`: the figures for the max response with CRL-7250, with KB-3-1 and with NIH3T3 were 4.8%, -5.29% and -3.45%, respectively.

Consider `O=C(Nc1ccccc1Br)NC1CCN(c2ccc(C(F)(F)F)cn2)C1` (configuration not stated), for which the call in the test on CRL-7250 was inactive. In addition, the values for the max response in the test with KB-3-1 and in the test with NIH3T3 were -16.5% and -7.45%, respectively.

In the case of `CCCC(Nc1nc(-c2ccc(NC(=O)NCC)c(OC)c2)ncc1C)c1cccnc1` (configuration not stated), the figures for the Potency in the test with CRL-7250 and in the test on KB-3-1 were 0.206 µM (active) and 0.146 µM (active), respectively.

As for `C=C(C)C1CC(O)C(C)C12CC(O)C1(C)OC1C2O` (configuration not stated), the Potency in the test with CRL-7250 is 2.59 µM (active); with KB-3-1, 3.66 µM (active). For the same compound, the max response with NIH3T3 was -26.2%.

As to `Cc1cc(C(=O)Cn2cc(C#N)ccc2=O)c(C)n1Cc1ccccc1`, the max response in the test with CRL-7250 is -5.73%. For the same compound, the call in the test on HaCat [1], in the test with NIH3T3 and in the test with HACAT [2] was inactive.

With `O=C(c1c(F)ccc(NS(=O)(=O)N2CC[C@@H](F)C2)c1F)c1c[nH]c2ncc(-c3cnc(C4CC4)nc3)cc12`, the Potency with CRL-7250 is 23.1 µM (active). Also, the max response with KB-3-1 was -23.7%.

For `CC12CCC3C1C(c1c(cc(O)c(C(=O)c4ccccc4)c1O)O2)C3(C)C` (configuration not stated), the max response in the test with CRL-7250 is 3.27%; in the test with NIH3T3, -2.16%. In addition, the outcome in the test with HaCat [1] and with HACAT [2] was inactive.

With `CC(C)=C[C@@H]1[C@H](CO[C@@H]2O[C@H](CO)[C@@H](O)[C@H](O)[C@H]2O)C1(C)C`, the result with CRL-7250, with HaCat [1] and in the test with HACAT [2] was inactive. Moreover, the max response in the test with NIH3T3 was 4.21%.

As to `COc1cc2nc(N3CCN(C(=O)COc4c(OC)cccc4C(C)C)CC3)nc(N)c2cc1OC`, the max response with CRL-7250 was 1.78%. Besides, the compound was classed as inactive in the test with HaCat [1], in the test with NIH3T3 and in the test with HACAT [2].

For `O[C@@](Cc1ncc(CC2(C(F)(F)F)CC2)[nH]1)(c1ccc(-n2cccn2)cc1)C(F)(F)F`, the compound was classed as inactive in the test on CRL-7250, in the test with HaCat [1] and with HACAT [2]. The max response in the test on NIH3T3 was -24.1%.

For `CCC(C)C(=O)O[C@H]1[C@H](O)[C@@]2(COC(C)=O)C(CC1(C)C)C1=CCC3[C@@]4(C)CC[C@H](O[C@@H]5O[C@H](C(=O)O)[C@@H](O)[C@H](O)[C@H]5O)[C@@](C)(CO)C4CC[C@@]3(C)[C@]1(C)C[C@@H]2O` (some centres not stated), the max response with CRL-7250 was 4.21%; with NIH3T3, 2.07%. In addition, the result in the test on HaCat [1] was inactive. The outcome in the test on HACAT [2] was “inactive [at 9.27 µM]”.

On to `COC(=O)CC(O)CC(O)/C=C/c1c(C)ccc2c1C(OC(C)=O)CC(C)C2` (configuration not stated), for which the Potency with CRL-7250 was 4.04 µM (active). The compound was classed as inactive in the test with HaCat [1], in the test on NIH3T3 and in the test with HACAT [2].

As to `CN(C)C(CCOc1cccc2ccccc12)c1ccccc1` (configuration not stated), the max response in the test on CRL-7250 is -16.3%. Further, the compound was classed as inactive in the test on HaCat [1], with NIH3T3 and with HACAT [2].

As to `Cn1ncc2cc(-c3cnc(N)c(Cl)c3N3CCC4(CCNC4=O)CC3)ccc21`, the outcome in the test with CRL-7250 and with KB-3-1 was inactive.

`CC(C)=CCC/C(C)=C/COCC1OC(n2ccc(=O)[nH]c2=O)C(O)C1O` (configuration not stated): the max response was -3.59% in the test on CRL-7250 and 7.71% in the test with KB-3-1.

For the compound `O=C(NCc1nc2ccccc2c(=O)n1-c1ccc(F)cc1)Nc1ccc(Cl)c(C(F)(F)F)c1`, the outcome in the test on CRL-7250, with HaCat [1] and in the test with HACAT [2] was inactive. Further, the max response with NIH3T3 is -1.1%.

`CN[C@H]1CC[C@@H](c2ccc(Cl)c(Cl)c2)c2ccccc21`: the Potency was 3.76 µM (active) in the test on CRL-7250; 15 µM (active) with HaCat [1]; 11.9 µM (active) in the test on NIH3T3; 26.6 µM (active) with MCC-26; 8.41 µM (active) in the test on MKL-2.

With `C[C@@H](NC(=O)C(=O)c1c[nH]c2ccc([N+](=O)[O-])cc12)c1ccccc1`, the compound was classed as inactive with CRL-7250, with HaCat [1] and with HACAT [2]. The max response in the test on NIH3T3 is 3.7%.

For `CC(C)=CCC[C@](C)(O[C@@H]1O[C@H](CO[C@@H]2OC[C@@H](O)[C@H](O)[C@H]2O)[C@@H](O)[C@H](O)[C@H]1O)[C@H]1CC[C@]2(C)[C@@H]1[C@H](O)C[C@@H]1[C@@]3(C)CC[C@H](O[C@@H]4O[C@H](CO)[C@@H](O)[C@H](O)[C@H]4O)C(C)(C)[C@@H]3CC[C@]12C`, the values for the max response with CRL-7250 and in the test with KB-3-1 were -26.7% and 5.08%, respectively.

With `CCOc1cn(-c2ccc(F)cc2C)nc1C(=O)Nc1ccc(Oc2ccnc3cc(OC)c(OC)cc23)c(F)c1`, the results for the max response in the test on CRL-7250 and in the test with KB-3-1 were -25.1% and 5.26%, respectively. In addition, in the test on NIH3T3, the Potency was 5.8 µM (active).

`COc1cc(C(=O)O)ccc1NC(=O)C1NC(CC(C)(C)C)C(C#N)(c2ccc(Cl)cc2F)C1c1cccc(Cl)c1F` (configuration not stated): the max response in the test with CRL-7250 was -18.8%; in the test with NIH3T3, -5.77%. Further, the compound was classed as inactive with HaCat [1] and in the test with HACAT [2].

Turning to `CNc1nc(Nc2ccc(C(=O)N3CCOCC3)cc2OC)nc2[nH]cc(Cl)c12`, the max response in the test on CRL-7250 is 1.38%. For the same compound, the Potency in the test with KB-3-1 was 10.3 µM (active).

Consider `O=C(COc1ccc2ccccc2c1Br)Nc1cccnc1`, for which the max response in the test with CRL-7250 was -18.6%; in the test with NIH3T3 it was -5.04%. For the same compound, the call with HaCat [1] and in the test with HACAT [2] was inactive.

`Cc1c(NC(=O)OCC2COCCN2)cn2ncnc(Nc3ccc4c(cnn4Cc4cccc(F)c4)c3)c12` (configuration not stated): the max response was -30.6% in the test with CRL-7250 and -18.9% with KB-3-1.

Turning to `CN(CC1COCCO1)S(=O)(=O)Nc1ccc2ccc3ncc(-c4cnn(C)c4)cc3c(=O)c2c1` (configuration not stated), in the test on HEK293T, the Potency is 6.51 µM (active).

Consider `Cc1ccc(C)c(-c2cc(C(F)(F)F)nn2-c2ccc(S(N)(=O)=O)cc2)c1`, for which the Potency with HEK293 is 5.17 µM (active). Moreover, the max response in the test on HaCat [1] was 3.66%.
